Most compounds without a hit are left out; they make up all but 10% or so of the library.
BAZ2B block: blocks human BAZ2B. Q9UIF8. Potency, µM (top dose mostly 114 µM), most hits filed as inhibitors. 4.4% of 360,000 active. AlphaScreen BAZ2B-H3K14Ac peptide displacement; also: nearly all actives have a fitted effect of over 60% in size
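Protein-peptide AlphaScreen: BAZ2B 50 nM, b-H3K14Ac 50 nM, 1x PBS pH 7.4 + 0.01% Tween-20. Preincubation 30 min RT; cpd 30 min RT (top 110 uM); beads 20 min RT, light-protected.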
HP1b binding inh: inhibitors of HP1-beta chromodomain binding to methylated histone tails; AID 540317; AlphaScreen HP1-beta / biotin-H3K9me3 peptide binding; Potency, µM (top dose mostly 114 µM), most hits filed as inhibitors; P83916; 0.56% of 390,000 active; also: nearly all actives have a fitted effect of over 70% in size
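AlphaScreen: HP1-beta (50 nM) preformed 30 min with biotin-H3(1-18)K9me3 peptide (50 nM) in PBS pH 7.4, 0.01% Tween-20. Compound added for 30 min at RT, then streptavidin donor/nickel chelate acceptor beads (10 ug/mL) for 30 min.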
GLS inhibitor: inhibitors of human glutaminase (GLS) | GLS enzymatic activity, qHTS titration | Potency, µM (highest dose often 45.5 µM), actives largely listed as inhibitors | O94925 | 0.21% of 410,000 active
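hKGA in 45 mM KH2PO4 (pH 8.2), 0.02% Tween-20 with compound, then 1mM L-Glutamine (stock as added) plus glutamate oxidase/HRP/Amplex red coupling mix. Fluorescence read initially and after 30 min at RT; signal change reflects glutamate formation.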
JMJD2A Tudor inh: inhibitors of human JMJD2A Tudor domain; O75164; AlphaScreen JMJD2A-Tudor / H3K4me3 peptide binding; Potency, µM (doses to about 114 µM), actives largely listed as inhibitors; 4.4% of 390,000 active; AID 504339; also: nearly all actives have a fitted effect of over 50% in size
Target sequence (O75164 whole entry, looked up, the tested form may be a part): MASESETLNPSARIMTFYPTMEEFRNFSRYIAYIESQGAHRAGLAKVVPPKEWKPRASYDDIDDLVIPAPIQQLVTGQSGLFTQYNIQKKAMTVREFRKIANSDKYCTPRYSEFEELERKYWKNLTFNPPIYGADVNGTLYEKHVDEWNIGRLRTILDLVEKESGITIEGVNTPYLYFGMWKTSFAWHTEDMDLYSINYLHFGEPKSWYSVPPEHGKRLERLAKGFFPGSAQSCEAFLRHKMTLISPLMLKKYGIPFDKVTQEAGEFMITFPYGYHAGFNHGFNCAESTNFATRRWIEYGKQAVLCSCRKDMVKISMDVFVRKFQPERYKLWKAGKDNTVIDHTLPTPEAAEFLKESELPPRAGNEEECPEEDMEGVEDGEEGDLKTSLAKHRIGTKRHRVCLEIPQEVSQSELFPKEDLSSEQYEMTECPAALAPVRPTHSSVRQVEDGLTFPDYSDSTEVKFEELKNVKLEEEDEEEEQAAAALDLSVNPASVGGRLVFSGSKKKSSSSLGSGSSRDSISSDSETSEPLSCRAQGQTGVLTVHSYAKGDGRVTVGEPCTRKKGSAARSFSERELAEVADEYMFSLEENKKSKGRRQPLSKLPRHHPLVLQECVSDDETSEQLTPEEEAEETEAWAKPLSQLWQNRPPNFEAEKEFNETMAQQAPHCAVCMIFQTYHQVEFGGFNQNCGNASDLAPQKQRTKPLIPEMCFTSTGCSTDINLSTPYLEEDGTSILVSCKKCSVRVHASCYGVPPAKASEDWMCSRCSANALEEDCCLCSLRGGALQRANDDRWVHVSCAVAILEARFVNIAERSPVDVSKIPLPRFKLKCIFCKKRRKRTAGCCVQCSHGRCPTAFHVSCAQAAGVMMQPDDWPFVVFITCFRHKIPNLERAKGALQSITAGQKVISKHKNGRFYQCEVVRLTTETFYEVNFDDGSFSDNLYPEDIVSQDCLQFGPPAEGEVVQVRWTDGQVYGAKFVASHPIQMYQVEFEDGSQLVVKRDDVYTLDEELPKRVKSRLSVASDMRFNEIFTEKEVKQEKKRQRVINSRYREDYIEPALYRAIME
G9a block: inhibitors of human histone lysine methyltransferase G9a; Q96KQ7; G9a H3K9 monomethylation, AlphaScreen, 2 h; Potency, µM (series often up to 102 µM), usual class: inhibitors; 8.8% of 350,000 active; also: nearly all actives have a fitted effect of over 75% in size
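Step 1: enzyme (final 20 nM) with compound, 15 min RT. Step 2: substrate peptide 500 nM and SAM 20 uM, 2 h RT. Step 3: anti-H3K9me1 antibody and AlphaScreen beads, 10 min, then plate read.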
Large screens that a line does not name were inactive; ! = not active in a repeat. Calls follow the shape of the dose curve; as a rule, active = well fitted curve in the direction sought with a large enough effect; inconclusive = small, poorly fitted or top-dose-only effect, or another doubt; inactive = no such curve, though single readings can be large; an effect the other way counts as inactive or inconclusive.

CC(C)Cn1c(=S)[nH]c2ccccc2c1=O	none
O=[N+]([O-])c1cc(S(=O)(=O)C(F)(F)F)ccc1Sc1nc2ccccc2s1	BAZ2B block 7.9µM, HP1b binding inh inconclusive, JMJD2A Tudor inh 35µM
O=C(Cc1csc(N2CCOCC2)n1)N/N=C/c1ccc(O)c(O)c1O	HP1b binding inh 16µM, GLS inhibitor inconclusive, JMJD2A Tudor inh 10µM, G9a block 3.5µM (no result: BAZ2B block)
c1cncc(N=c2scc(-c3cccc4ccccc34)n2CCCn2ccnc2)c1	BAZ2B block 10µM, HP1b binding inh inconclusive, JMJD2A Tudor inh 35.5µM, G9a block inconclusive
CCCNC(=S)N1CCN(C)CC1	BAZ2B block 39.8µM, HP1b binding inh inconclusive, JMJD2A Tudor inh 8.91µM, G9a block 10µM
COc1cc(C(=O)NCC(c2ccco2)S(=O)(=O)c2ccccc2)cc(OC)c1OC (configuration not stated)	none
CCN1CCN(CCOc2cccc(Oc3ccccc3)c2)CC1	BAZ2B block 20µM, HP1b binding inh inconclusive, JMJD2A Tudor inh 4.5µM, G9a block 22µM
CCCn1c(SCC(=O)N2CCN(c3ccc(OC)cc3)CC2)nc2c1c(=O)n(C)c(=O)n2C	G9a block 50.1µM
O=C(c1cccc(Cl)c1)N1CCN(Cc2ccc3c(c2)OCO3)CC1	none (no result: G9a block)
Cc1cccc(NC(=O)CN2C(=O)S/C(=C\c3cc(C)n(C)c3C)C2=O)c1	none
CCOC(=O)c1c(NC(=O)CSc2nnc(Cc3ccccc3)o2)sc(C(C)=O)c1C	none
Cc1ccccc1C(=O)Nc1ccc2c(c1)OCCO2	none
CCOC(=O)c1cnc2scnn2c1=O	none
COCCNC(=O)c1cn(Cc2c(F)cccc2Cl)nn1	none
CCCCN(CCCC)S(=O)(=O)c1ccc(SCC(=O)OCC)c([N+](=O)[O-])c1	HP1b binding inh 79µM, JMJD2A Tudor inh inconclusive
CC1CCCN(C(=O)/C(=C/c2ccco2)NC(=O)c2ccccc2)C1 (configuration not stated)	G9a block 45µM
COc1cc(/C=C2\SC(=O)N(c3ccc(Cl)cc3)C2=O)cc([N+](=O)[O-])c1O	BAZ2B block 7.1µM, HP1b binding inh inconclusive, GLS inhibitor inconclusive, JMJD2A Tudor inh 7.9µM, G9a block 7.9µM
O=C(NCCN1CCCC1)C1CCN(S(=O)(=O)N2CCC3(CC2)OCCO3)CC1	none
COc1cc(/C=C2/NC(=O)N(CC(=O)Nc3cccc(C)c3)C2=O)ccc1OCC(N)=O	HP1b binding inh inconclusive, JMJD2A Tudor inh 20µM
CC(=O)c1ccc(-n2c(CCC(=O)O)ccc2-c2ccccc2)cc1	none
COCCn1c(=S)[nH]c2cc(C(=O)NCC3CCCO3)ccc2c1=O (configuration not stated)	BAZ2B block inconclusive, JMJD2A Tudor inh 17.8µM, G9a block inconclusive
Cc1ccc(C(=O)NC(=S)NNC(=O)COc2ccccc2C)cc1	JMJD2A Tudor inh 22µM, G9a block 3.5µM
O=[N+]([O-])c1ccccc1S(=O)(=O)Oc1ccc(C(=S)N2CCOCC2)cc1	HP1b binding inh inconclusive, JMJD2A Tudor inh inconclusive, G9a block 28.2µM
Cn1nnnc1Sc1ncnc2scc(-c3cccc4c3sc3ccccc34)c12	JMJD2A Tudor inh 40µM! (no result: BAZ2B block, G9a block)
O=C(c1cccc(F)c1)N1CCN(Cc2ccc3c(c2)OCO3)CC1	BAZ2B block 50µM, HP1b binding inh inconclusive, JMJD2A Tudor inh 1µM
CCOc1ccc(CN2CCNC(=O)C2CC(=O)N(C)C2CCCCC2)cc1 (configuration not stated)	none
Cc1cccc(NC(=O)CNC(=O)CN2C(=O)NC3(CCc4ccccc43)C2=O)c1C (configuration not stated)	G9a block 45µM
COc1ccc(C)cc1NC(=O)c1cc(S(=O)(=O)N2CCCC2)cn1C	JMJD2A Tudor inh inconclusive
C=CCOCC(O)Cn1c(N2CCCC2)nc2c1c(=O)n(C)c(=O)n2C (configuration not stated)	none
Oc1ccc(N=Cc2ccc(OCc3ccccc3)cc2)cc1	BAZ2B block inconclusive, HP1b binding inh inconclusive, JMJD2A Tudor inh inconclusive, G9a block 2.5µM
Cc1cc(O)c(/C=N/Nc2ccc(F)cc2)c(=O)o1	JMJD2A Tudor inh inconclusive, G9a block 4.47µM
O=C(O)CSc1nnc(Cc2ccccc2)n1Cc1ccccc1	none
N#C/C(=C\c1ccc(O)c(Br)c1)C(=O)NCc1ccccc1	none (no result: G9a block)
CC1=NN(c2ccccc2)C(=O)C1C(=O)C(=O)Nc1ccc(F)cc1 (configuration not stated)	BAZ2B block inconclusive, G9a block 35µM
CS(=O)(=O)Nc1ccccc1C(=O)Nc1cc2c(cc1C(=O)O)OCCCO2	G9a block 8.9µM
CCCS(=O)(=O)N1CCc2ccc(NC(=O)C3CCCO3)cc2C1 (configuration not stated)	none
CCN(CC)CCN(C(=O)CCS(=O)(=O)c1ccccc1)c1nc2cc(OC)c(OC)cc2s1	G9a block 18µM
COc1ccc(C(=O)N/N=C/c2sc3ccccc3c2O)cc1	BAZ2B block 44.7µM, GLS inhibitor 15.8µM, JMJD2A Tudor inh inconclusive, G9a block 50.1µM
CCc1ccc(C2=C(C)C(N3CCC(C(=O)Nc4cccc(OC)c4)CC3)=NS2(=O)=O)cc1	none
O=C(N/C(=C\c1ccco1)C(=O)N1CCCC1CO)c1ccccc1 (configuration not stated)	G9a block 16µM
Cc1ccc(NC(=O)NC2CCCN2S(=O)(=O)c2ccc(Cl)cc2)cc1 (configuration not stated)	none
O=C(O)c1cccc(S(=O)(=O)Nc2cc(Cl)ccc2Cl)c1	none
COc1cc(/C=N/NC(=O)c2ccncc2)ccc1OCC(=O)Nc1ccccc1	none
COCc1cc(CN2CCCC(C(=O)c3cccc(C(F)(F)F)c3)C2)ccc1OC (configuration not stated)	none
CCC1CCCCN1C(=O)COc1ccc2c(c1)OCO2 (configuration not stated)	G9a block 71µM
Cc1cccc(C)c1NC(=S)N/N=C/c1ccccc1C(=O)O	none (no result: G9a block)
CCOc1ccccc1CNn1cnnc1SCC(=O)NC(C)(C)C	none (no result: BAZ2B block, HP1b binding inh, JMJD2A Tudor inh, G9a block)
CCN1CCN(C(=O)C(C)Nc2ccc(OC)cc2OC)CC1 (configuration not stated)	BAZ2B block inconclusive, JMJD2A Tudor inh inconclusive, G9a block 45µM
c1cc2c(cc1C1CCCCC1)c1c3n2CCCNC3CCC1 (configuration not stated)	BAZ2B block 35µM, HP1b binding inh inconclusive, JMJD2A Tudor inh 45µM, G9a block 18µM
NS(=O)(=O)c1ccc(CCNC(=O)CCS(=O)(=O)c2ccc(Br)cc2)cc1	BAZ2B block 32µM, HP1b binding inh 18µM, GLS inhibitor inconclusive, JMJD2A Tudor inh 32µM, G9a block 28µM
